Screening data: PubChem BioAssay, several laboratories
IDE act: human IDE activators in live cells, primary screen, fluorescence polarization, HEK cells, FAbeta-B substrate. activation, % at 5.96 µM. FAbeta-B cleavage; 0% vehicle, 100% cell-free pure enzyme wells. 340,000 tested, 0.073% active;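 active = activation above the mean of all tested compounds plus 3 SD, set per screening campaign, cut at about 17% in these data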
Target sequence (P14735 whole entry, looked up): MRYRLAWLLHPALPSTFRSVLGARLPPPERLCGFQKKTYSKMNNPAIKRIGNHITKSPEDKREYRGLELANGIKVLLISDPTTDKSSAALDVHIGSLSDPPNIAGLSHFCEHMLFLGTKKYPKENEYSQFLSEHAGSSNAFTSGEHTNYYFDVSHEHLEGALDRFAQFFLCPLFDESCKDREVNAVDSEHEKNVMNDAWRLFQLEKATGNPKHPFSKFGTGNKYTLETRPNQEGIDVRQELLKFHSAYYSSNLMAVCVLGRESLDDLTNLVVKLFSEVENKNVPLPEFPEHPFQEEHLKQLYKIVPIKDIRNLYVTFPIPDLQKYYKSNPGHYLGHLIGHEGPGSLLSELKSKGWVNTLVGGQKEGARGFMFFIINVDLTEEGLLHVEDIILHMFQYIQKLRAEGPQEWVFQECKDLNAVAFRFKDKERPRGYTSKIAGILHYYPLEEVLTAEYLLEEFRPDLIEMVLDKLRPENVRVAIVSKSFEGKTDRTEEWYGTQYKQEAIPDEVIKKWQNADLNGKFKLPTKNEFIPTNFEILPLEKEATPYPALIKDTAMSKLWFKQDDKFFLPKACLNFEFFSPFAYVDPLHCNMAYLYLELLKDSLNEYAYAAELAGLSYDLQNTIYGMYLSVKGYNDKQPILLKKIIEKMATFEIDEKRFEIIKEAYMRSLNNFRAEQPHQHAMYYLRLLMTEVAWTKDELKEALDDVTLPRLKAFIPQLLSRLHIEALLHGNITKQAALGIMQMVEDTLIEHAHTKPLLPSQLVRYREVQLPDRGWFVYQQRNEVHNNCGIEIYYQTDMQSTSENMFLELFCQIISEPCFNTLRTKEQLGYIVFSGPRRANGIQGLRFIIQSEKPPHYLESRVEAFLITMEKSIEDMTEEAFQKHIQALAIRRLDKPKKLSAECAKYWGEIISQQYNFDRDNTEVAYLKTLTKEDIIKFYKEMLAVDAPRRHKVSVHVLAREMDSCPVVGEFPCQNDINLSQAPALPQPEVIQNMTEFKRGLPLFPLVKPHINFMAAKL
TPT1 inhibitor: Candida albicans TPT1 enzyme inhibitors, primary screen, biochemical, fluorescence polarization | tRNA 2'-phosphotransferase TPT1 (Candida albicans SC5314) | recombinant caTPT1, FP RNA substrate dephosphorylation | inhibition, % at 5 µM | 300,000 tested, 0.81% active;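 active = inhibition above the mean of all tested compounds plus 3 SD, set per screening campaign, cut at about 24% in these data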
HNF4A DNA FP: change in binding of human HNF4A to DNA, primary screen, biochemical, fluorescence polarization, FITC-DNA. 1 h. Hepatocyte nuclear factor 4-alpha (Homo sapiens), P41235. activity change, % at 10 µM. 360,000 tested, 0.3% active; in the data active = activity change above about 30%, passing the limit was not always enough
CRFBP-R2 agonist: agonists of CRF-BP/CRF-R2 complex, primary screen, cell-based, HEK293, calcium dye fluorescence, uHTS. CRF-binding protein / CRF receptor 2 complex (human). calcium dye fluorescence (FLIPR); percent of saturating CRF peptide response. activation, % at 13.2 µM. 350,000 tested, 0.46% active. AID 588473, 2011;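 active = activation of at least 50%, plus an integration ratio under a set limit after plate pattern correction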
IDE cell inh: human IDE inhibitors in live cells, primary screen, fluorescence polarization, HEK cells, FAbetaB substrate. Insulin-degrading enzyme (Homo sapiens), P14735. FAbetaB cleavage. inhibition, % at 5.59 µM. 320,000 tested, 0.41% active;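 active = percent inhibition above the average of all tested compounds plus 3 SD, set per screening campaign, cut at about 16% in these data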;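 also: IDE supplied by intact live HEK cells; FP after avidin binding of uncleaved biotin substrate so inhibition keeps polarization high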
caTPT1 confirm: Candida albicans TPT1 inhibitors, confirmation, biochemical, fluorescence polarization, triplicate; shares compounds with TPT1 inhibitor; recombinant caTPT1, RNase T1 coupled; inhibition, % at 5 µM; 2,400 tested, 74% active; AID 2149, 2009;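 active = inhibition above the primary screen limit, the mean inhibition of all tested compounds plus 3 SD, cut at about 25% in these data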
RNase T1 inh: RNase T1 inhibitors, counter-screen for TPT1 inhibitor project, biochemical, fluorescence polarization. shares compounds with TPT1 inhibitor. RNase T1 cleavage, 1536-well. inhibition, % at 5 µM. 2,400 tested, 83% active. AID 2153, 2009;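 active = inhibition above the solvent-only control well mean plus 3 SD, limit set per screening run, cut at about 23% in these data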;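 also: inhibitors block cleavage so intact labeled substrate keeps polarization high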
IDE inh confirm: human IDE inhibitors in live cells, confirmation, fluorescence polarization, HEK cells, FAbetaB substrate; shares compounds with IDE cell inh; FAbetaB cleavage; inhibition, % at 5.59 µM; 1,200 tested, 51% active;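 active = mean inhibition across triplicate wells above the cutoff set by the earlier primary insulin-degrading enzyme screen, cut at about 16% in these data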
HEK293 tox: cytotoxicity in HEK cells, cytotoxicity control for IDE inhibitor project, cell-based, luminescence | inhibition, % at 5.59 µM | 1,200 tested, 28% active | HEK293 cytotoxicity, ATP luminescence | shares compounds with IDE cell inh; in the data active = inhibition above about 22%
Of the large screens only hits and unclear results are named; the others gave an inactive call (follow-up assays come after a bar, where shown). A selection: hits, their analogues and other compounds. The true share with any hit is near 1.4%.

O=C(Cc1cn(-c2ccccc2)nc1-c1ccccc1)N1CCCCC1	none
NS(=O)(=O)c1cccc(NC(=O)CN2CCc3ccccc32)c1	none
Oc1ccccc1N=Cc1sc2ccccc2c1Cl	none
COc1cc(/C=C(\C#N)C(=O)c2c[nH]c3ccccc23)cc(OC)c1O	TPT1 inhibitor 128, HNF4A DNA FP 84, CRFBP-R2 agonist 85, IDE cell inh 38 | caTPT1 confirm 156 | RNase T1 inh 143 | IDE inh confirm 159 | HEK293 tox inactive
COc1cccc(C2=CC(c3ccc(N(C)C)cc3)n3nnnc3N2)c1 (configuration not stated)	TPT1 inhibitor 28.5, IDE cell inh 44.4 | caTPT1 confirm inactive | RNase T1 inh inactive | IDE inh confirm 37.2 | HEK293 tox 38.6
CC(/C=N/n1c(-c2cccnc2)n[nH]c1=S)=C\c1ccco1	none
CC(=O)Nc1cc(-c2cccc(F)c2)cn2c(-c3ccc(F)cc3)cnc12	none (no result: IDE act, TPT1 inhibitor, CRFBP-R2 agonist, IDE cell inh)
O=C1CCC(C(=O)Nc2cc(C(F)(F)F)ccc2-n2cncn2)=NN1	none
COc1cc(/C=C2\C(=O)NN(c3ccc(C)cc3)C2=O)cc([N+](=O)[O-])c1O	none
O=C(Nc1ccccc1Cl)N1CCN(c2ccc3nnc(-c4ccc(F)cc4)n3n2)CC1	none
CC(C)COC(=O)N(C)C[C@@H]1OCc2cnnn2CCCC(=O)N([C@H](C)CO)C[C@H]1C	none (no result: IDE act, TPT1 inhibitor, IDE cell inh)
COc1cc(OC)c(OC)cc1/C=C1\Oc2cc(OS(C)(=O)=O)ccc2C1=O	TPT1 inhibitor 75.0, HNF4A DNA FP 73.4, IDE cell inh 19.9 | caTPT1 confirm 71.5 | RNase T1 inh 77.7 | IDE inh confirm 17.8 | HEK293 tox inactive
N#C/C(=C/c1ccc(N2CCCCC2)o1)C(=O)Nc1ccc(Cl)cc1	TPT1 inhibitor 187, CRFBP-R2 agonist 155, IDE cell inh 71 | caTPT1 confirm 192 | RNase T1 inh 174 | IDE inh confirm 64 | HEK293 tox 34
COC(=O)c1ccc(/C=C(\C#N)c2nc3ccccc3s2)cc1	TPT1 inhibitor 36, IDE cell inh 32 | caTPT1 confirm inactive | RNase T1 inh 29 | IDE inh confirm inactive | HEK293 tox inactive
Cc1cccc(C)c1N(CC(=O)N1CCCC1)S(C)(=O)=O	none
O=C(C1CCC1)N1CCN(c2ccnc3cc(Cl)ccc23)CC1	IDE cell inh 21 | IDE inh confirm 18 | HEK293 tox inactive
CCCN1C(=O)/C(=C/c2ccc(N3CCOCC3)cc2)NC1=S	TPT1 inhibitor 138.5, HNF4A DNA FP 90.5, CRFBP-R2 agonist 171.1, IDE cell inh 16.3 | caTPT1 confirm 142.7 | RNase T1 inh 139.0 | IDE inh confirm 30.9 | HEK293 tox inactive
O=C(N/N=C/c1c(O)n(-c2ccc(Cl)cn2)c(=O)c2ccccc12)c1ccncc1	TPT1 inhibitor 130.2, HNF4A DNA FP 71.8, CRFBP-R2 agonist 55.1, IDE cell inh 21.6 | caTPT1 confirm 153.8 | RNase T1 inh 142.8 | IDE inh confirm 37.8 | HEK293 tox inactive
COc1ccccc1N(C(=O)c1snc(C(N)=O)c1N)C(C(=O)NC1CCCC1)c1ccc(N(C)C)cc1 (configuration not stated)	none
CCCN1C(=O)/C(=C/c2ccc(N3CCCC3)c(C)c2)NC1=S	TPT1 inhibitor 133.9, CRFBP-R2 agonist 346.1, IDE cell inh 95.3 | caTPT1 confirm 139.1 | RNase T1 inh 130.1 | IDE inh confirm 127.5 | HEK293 tox 27.4
Cc1nn(-c2ccc(Cl)cc2)c(=O)c2c(C)noc12	none
O=C(C1CCCCC1)N1CCN(c2ccnc3cc(Cl)ccc23)CC1	IDE cell inh 24 | IDE inh confirm 23 | HEK293 tox 42
Cc1onc(-c2ccccc2)c1C(=O)N1CCN(S(=O)(=O)c2ccc(OC(F)(F)F)cc2)CC1	none
CCN1C(=O)/C(=C/c2ccc(N3CCCC3)cc2)NC1=S	TPT1 inhibitor 150.1, CRFBP-R2 agonist 257.9, IDE cell inh 123.8 | caTPT1 confirm 153.8 | RNase T1 inh 141.9 | IDE inh confirm 157.6 | HEK293 tox 22.6
CCCN(CCC)C(=O)c1ccc2c(c1)N(CC)C(=O)c1ccccc1S2(=O)=O	none
Cc1cscc1-c1cc2nc(NCCCN(C)C)n(C)c(=O)c2s1	none (no result: IDE act, TPT1 inhibitor, CRFBP-R2 agonist, IDE cell inh)
COc1ccc(N2CCN(c3ncnc4c3[nH]c3ccccc34)CC2)cc1	IDE cell inh 34.9 | IDE inh confirm 41.6 | HEK293 tox 63.9
O=C(N/N=C/c1c(O)n(-c2ccc(Cl)cn2)c(=O)c2ccccc12)C1CC1	none
Cc1ccc(S(=O)(=O)N2CCN(C(=O)COC(=O)c3cccc(Cl)c3)CC2)c(C)c1	none (no result: TPT1 inhibitor)
Cc1ccc2[nH]c3c(NCc4ccco4)ncnc3c2c1	IDE cell inh 64.8 | IDE inh confirm 53.2 | HEK293 tox 53.1
COc1cc(N2CCCC2)c(OC)cc1/C=C1/NC(=S)NC1=O	TPT1 inhibitor 130.8, CRFBP-R2 agonist 177.7, IDE cell inh 117.5 | caTPT1 confirm 138.4 | RNase T1 inh 128.8 | IDE inh confirm 149.9 | HEK293 tox inactive
Cc1nnc(-c2ccccc2)c(=O)n1/N=C/c1c(O)ccc2ccccc12	TPT1 inhibitor 159, IDE cell inh 54 | caTPT1 confirm 79 | RNase T1 inh 84 | IDE inh confirm 40 | HEK293 tox 57
